Where “and” joins values, the source holds several entries; their conditions need not be identical. Identical values can stand only once. Out of some 5,500 compounds screened, about 2,000 (36%) were called active. Another 18% or so got no clear call; they are omitted. Cut-off read from the data, not from the text of the source: active = normalized growth mostly below about 0.91 (no sharp cut-off); inconclusive = no clear call, values can overlap the other calls; inactive = mostly above about 0.92. This is one part of the list.
Assay: chemical genetic growth profiling, strain panel (AID 1159580);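 note: tested at 20 µM; growth read once vehicle control cultures reached saturation at 30 °C; 1 = growth at the plate median or of vehicle wells; lower values mean less growth of the strain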
Settings: S. cerevisiae deletion strains, growth OD

Measured: normalized growth

O=C(CCCN1CCC2(CC1)C(=O)NCN2c1ccccc1)c1ccc(F)cc1
inactive: locus YAL021C, strain ccr4, active compounds read low 0.956 | locus YAL026C, strain drs2, active compounds read low 0.981 | locus YAL030W, strain snc1, active compounds read low 0.983 | locus YAL040C, strain CLN3, active compounds read low 0.989 | locus YBL061C, strain skt5, active compounds read low 0.979 | locus YBR009C, strain hhf1, active compounds read low 1.02 | locus YBR021W, strain FUR4, active compounds read low 1 | locus YBR023C, strain chs3, active compounds read low 0.995 | locus YBR171W, strain sec66, active compounds read low 0.965 | locus YBR229C, strain ROT2, active compounds read low 0.964 | locus YBR231C, strain swc5, active compounds read low 1.04 | locus YBR279W, strain paf1, active compounds read low 0.983 | locus YCL016C, strain dcc1, active compounds read low 0.975 | locus YCL029C, strain bik1, active compounds read low 0.995 | locus YCL061C, strain MRC1 (second series), active compounds read low 0.999 | locus YCL061C, strain MRC1, active compounds read low 0.981 | locus YCL069W, strain vba3, active compounds read low 0.98 | locus YCR088W, strain abp1, active compounds read low 0.982 | locus YDL005C, strain med2, active compounds read low 0.961 | locus YDL035C, strain GPR1, active compounds read low 0.992 | locus YDL040C, strain nat1, active compounds read low 0.982 | locus YDL074C, strain BRE1, active compounds read low 0.972 | locus YDL101C, strain DUN1, active compounds read low 0.984 | locus YDL134C, strain PPH21, active compounds read low 1.01 | locus YDL185W, strain tfp1, active compounds read low 0.969 | locus YDL192W, strain arf1, active compounds read low 0.997 | locus YDR001C, strain nth1, active compounds read low 0.979 | locus YDR069C, strain doa4, active compounds read low 0.946 | locus YDR101C, strain arx1, active compounds read low 0.988 | locus YDR137W, strain rgp1, active compounds read low 0.993 | locus YDR150W, strain NUM1, active compounds read low 0.996 | locus YDR159W, strain sac3, active compounds read low 0.998 | locus YDR162C, strain NBP2, active compounds read low 0.999 | locus YDR195W, strain ref2 1.01 | locus YDR297W, strain sur2, active compounds read low 0.981 | locus YDR318W, strain mcm21, active compounds read low 0.993 | locus YDR334W, strain swr1, active compounds read low 0.969 | locus YDR335W, strain msn5, active compounds read low 0.966 | locus YDR363W, strain ESC2, active compounds read low 0.999 | locus YDR388W, active compounds read low 0.996 | locus YDR392W, strain spt3, active compounds read low 0.881 | locus YDR502C, strain sam2, active compounds read low 0.989 | locus YEL003W, strain gim4, active compounds read low 0.991 | locus YEL037C, strain rad23, active compounds read low 0.983 | locus YEL061C, strain CIN8 (second series), active compounds read low 0.992 | locus YEL061C, strain CIN8, active compounds read low 0.988 | locus YER002W, strain NOP16, active compounds read low 0.993 | locus YER015W, strain faa2, active compounds read low 1 | locus YER016W, strain bim1, active compounds read low 0.936 | locus YER110C, active compounds read low 0.99 | locus YER111C, strain swi4, active compounds read low 0.966 | locus YER155C, strain BEM2 (second series), active compounds read low 0.966 | locus YER155C, strain BEM2, active compounds read low 1 | locus YER167W, strain BCK2, active compounds read low 0.995 | locus YFR010W, strain ubp6, active compounds read low 1 | locus YGL078C, strain dbp3, active compounds read low 0.994 | locus YGL086W, strain mad1, active compounds read low 0.988 | locus YGL167C, strain pmr1, active compounds read low 0.922 | locus YGL173C, strain kem1, active compounds read low 0.998 | locus YGL227W, strain vid30, active compounds read low 0.993 | locus YGL240W, strain doc1, active compounds read low 0.991 | locus YGL248W, strain PDE1, active compounds read low 0.975 | locus YGL253W, strain hxk2, active compounds read low 0.993 | locus YGR078C, strain PAC10, active compounds read low 0.967 | locus YGR135W, strain pre9, active compounds read low 0.997 | locus YGR229C, strain SMI1, active compounds read low 0.994 and 0.978 | locus YGR252W, strain gcn5, active compounds read low 0.96 | locus YHR013C, strain ard1, active compounds read low 0.91 | locus YHR027C, strain rpn1, active compounds read low 0.994 | locus YHR030C, strain SLT2, active compounds read low 1 and 0.988 | locus YHR079C, strain IRE1 (second series), active compounds read low 0.989 | locus YHR079C, strain IRE1, active compounds read low 1.01 | locus YHR094C, strain hxt1, active compounds read low 0.998 | locus YHR129C, strain ARP1, active compounds read low 1 | locus YHR142W, strain chs7, active compounds read low 0.964 | locus YHR200W, strain rpn10, active compounds read low 0.987 | locus YIL066C, strain RNR3, active compounds read low 0.972 | locus YIL073C, strain SPO22, active compounds read low 1.07 | locus YIL125W, strain kgd1, active compounds read low 0.984 | locus YIR030C, strain dcg1, active compounds read low 0.994 | locus YJL092W, strain hpr5, active compounds read low 0.974 | locus YJL095W, strain BCK1 (second series), active compounds read low 0.982 | locus YJL095W, strain BCK1, active compounds read low 0.968 and 1.01 | locus YJL115W, strain asf1, active compounds read low 0.966 | locus YJL129C, strain trk1, active compounds read low 0.949 | locus YJL134W, strain LCB3, active compounds read low 1 | locus YJL154C, strain vps35, active compounds read low 0.969 | locus YJL164C, strain tpk1, active compounds read low 0.984 | locus YJL166W, strain qcr8, active compounds read low 0.99 | locus YJL168C, strain set2, active compounds read low 0.986 | locus YJL187C, strain SWE1 (second series), active compounds read low 0.969 | locus YJR043C, strain POL32, active compounds read low 0.997 | locus YJR066W, strain TOR1, active compounds read low 0.938 | locus YJR075W, strain HOC1, active compounds read low 0.985 and 0.996
